Source: PubChem BioAssay (National Center for Advancing Translational Sciences (NCATS))
SW480 rerep: A quantitative high throughput screen for small molecules that induce DNA re-replication in SW480 colon adenocarcinoma cells; SW480 DNA re-replication, Hoechst DNA content imaging, 48 h; Potency, µM (titrated, usually from 46.1 µM), usual class: activators; 340,000 compounds, 1.8% hits; further: nearly all actives have a fitted effect of over 55% in size
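First, 250 cells per well were seeded. Next, compound or vehicle (23 nL) was pinned in, plates sat 48 hr at 37 C. Finally Hoechst was added for 40 min before fluorescence scanning.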
ELG1 DNA repair: qHTS screen for small molecules that inhibit ELG1-dependent DNA repair in human embryonic kidney (HEK293T) cells expressing luciferase-tagged ELG1. HEK293T ELG1-luciferase reporter, luminescence, 16 h; DNA damage induced by 5-fluorouridine. Potency, µM (doses to about 46.1 µM), usual class: inhibitors. 330,000 compounds, 2.3% hits. AID 504467, 2011; further: nearly all actives have a fitted effect of over 55% in size
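HEK293T cells expressing luciferase-tagged ELG1 (2,000/well) received 5-Fluorouridine plus compound or DMSO for 16 hr at 37 °C. Luciferase was read by ONE-Glo luminescence after 30 min at room temperature.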
VP16 counter: VP16 counterscreen qHTS for inhibitors of ROR gamma transcriptional activity; Drosophila S2 Gal4-VP16 UAS-luciferase, luminescence, 20 h; Potency, µM (doses to about 53.6 µM), hits mostly inhibitors; 310,000 compounds, 3.5% hits;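 further: Gal4-VP16 expression switched on by copper sulfate through the metallothionein promoter; nearly all actives have a fitted effect of over 50% in size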
RORgamma inh: qHTS for inhibitors of ROR gamma transcriptional activity. Drosophila S2 Gal4-RORgamma UAS-luciferase reporter, 20 h. Nuclear receptor ROR-gamma (Mus musculus), P51450. 310,000 compounds, 5.4% hits. AID 2551, 2010. Potency, µM (top dose mostly 53.6 µM), actives largely listed as inhibitors; further: nearly all actives have a fitted effect of over 60% in size
Target sequence (P51450 whole entry, looked up, the tested form may be a part): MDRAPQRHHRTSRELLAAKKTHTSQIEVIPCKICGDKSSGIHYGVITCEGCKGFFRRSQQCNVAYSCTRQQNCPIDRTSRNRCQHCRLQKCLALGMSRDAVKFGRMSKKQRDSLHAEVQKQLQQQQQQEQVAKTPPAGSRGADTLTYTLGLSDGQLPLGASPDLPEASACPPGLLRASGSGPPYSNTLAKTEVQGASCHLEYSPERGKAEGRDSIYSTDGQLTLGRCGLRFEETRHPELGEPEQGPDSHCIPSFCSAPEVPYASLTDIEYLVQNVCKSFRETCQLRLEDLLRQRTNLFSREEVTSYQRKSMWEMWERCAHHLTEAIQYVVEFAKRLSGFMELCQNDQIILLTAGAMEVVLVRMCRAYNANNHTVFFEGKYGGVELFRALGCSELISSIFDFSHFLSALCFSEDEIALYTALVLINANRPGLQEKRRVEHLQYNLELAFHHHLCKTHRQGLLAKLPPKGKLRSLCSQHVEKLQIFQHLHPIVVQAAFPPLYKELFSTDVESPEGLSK
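ROR gamma transcriptional activity was tracked as Gal4-UAS luciferase output in stably transfected Drosophila Schneider cells, with compound added 1 hr before 700 uM copper sulfate induction and a 20 hr ambient-temperature incubation.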
MCF10A rereplic: A quantitative high throughput screen for small molecules that induce DNA re-replication in MCF 10a normal breast cells; 350,000 compounds, 2.9% hits; Potency, µM (doses to about 46.1 µM), actives largely listed as activators; MCF 10A DNA re-replication, Hoechst nuclear intensity, 48 h; further: nearly all actives have a fitted effect of over 50% in size
A number is an active result; . = inactive; ? = inconclusive; / = no result shown; [ ] = dose if it differs, or a comment. In the library only some 10% were active in any assay of this set; here they are far more common. The call rests on the fitted dose curve; in most records, active means well fitted curve in the direction sought with a large enough effect; inconclusive means small, poorly fitted or top-dose-only effect, or another doubt; inactive means no such curve, though single readings can be large; an effect the other way counts as inactive or inconclusive.

SMILES | SW480 rerep | ELG1 DNA repair | VP16 counter | RORgamma inh | MCF10A rereplic
C=CCOC(=O)/C=C/C(=O)NC(N)=O | . | . | ? | 20µM | ?
CCc1nnc(NC(=O)CSc2nnc(CNC(=O)c3ccc(OC)c(OC)c3)o2)s1 | ? | . | . | . | .
Cc1ccc(C)c(NS(=O)(=O)c2cc(C(=O)NCCSC3CCCCC3)ccc2C)c1 | ? | 21µM | . | . | ?
CCCCCCCCCCCCC[N+](C)(C)Cc1ccccc1 | / | / | 8.9µM | ? | /
CC1(C)OC(=O)N(NCc2ccccc2)C1(C)O (configuration not stated) | . | . | . | . | .
CCCCn1cc(S(=O)(=O)c2ccccc2)c(=O)c2cc(C)ccc21 | . | . | . | . | .
CC[n+]1c(C=C2C=C(C)OC(C)=C2)sc2ccccc21 | 18µM | ? | 10µM | ? | ?
Cc1ccccc1-n1c(C)cc(/C=N/Nc2ccc([N+](=O)[O-])cn2)c1C | ? | ? | 5.6µM | 6.3µM | .
CS(=O)(=O)c1ccc(C(=O)Nc2cc(S(C)(=O)=O)ccc2Cl)cc1 | . | ? | . | . | .
COc1ccc(NS(=O)(=O)c2ccc(N3CCCC3)c(NC(=S)Nc3cccc(S(=O)(=O)N(C)C)c3)c2)cc1 | / | ? | . | ? | /
O=C(NCc1ccco1)C1CC(c2ccc(Cl)c(Cl)c2)=NO1 (configuration not stated) | . | . | . | . | ?
COc1ccc(-c2nc3cc(C)ccn3c2NCC2CCCO2)cc1OC (configuration not stated) | . | / | / | / | .
COc1ccccc1CNCC(O)(c1ccc(Cl)cc1)c1ccc(Cl)cc1 | 14.6µM | . | ? | ? | ?
C/C(CC(=O)Nc1ccccn1)=N\NC(=O)c1ccccc1 | / | ? | . | . | /
O=C(NCc1ccc2c(c1)OCO2)C1CC(c2ccc(Cl)c(Cl)c2)=NO1 (configuration not stated) | . | ? | . | . | 2.6µM
COc1cc(NC(=O)CSc2nnc(-c3ccncc3)o2)cc(OC)c1OC | . | . | . | . | .
N#CC1c2ccccc2C=CN1C(=O)N(c1ccccc1)c1ccccc1 (configuration not stated) | ? | / | / | / | 3.3µM
CN1C(=O)/C(=C/c2ccccc2OCc2ccccc2)NC1=S | . | ? | ? | 7.1µM | .
COC(=O)c1cnn(-c2ccccc2)c1/C=N/NC(=S)Nc1ccc(Cl)cc1 | . | . | 2µM | 0.45µM | .
CCCCCCCCCCCCCCCC[N+](C)(C)Cc1ccc(F)cc1 | ? | / | / | / | 15µM
O=C1C=CC(O)(c2cc(=O)c3c(O)cc(O)cc3o2)C=C1 | 4.1µM | 3.3µM | 2.8µM | 3.2µM | 1.5µM
COc1ccc(C(=O)NC2CCCCCCC2)cc1OC | . | / | / | / | .
CCOc1ccc(CCNC(=O)CN2C(=O)NC3(CCCC3)C2=O)cc1OCC | . | . | . | . | .
COc1cccc(-n2c(SCC(=O)Nc3nc4ccccc4s3)nc3ccccc3c2=O)c1 | . | ? | . | . | .
CCOc1ccccc1NC(=O)c1c(NC(=O)CNCc2ccco2)sc2c1CCC2 | / | . | 5.6µM | ? | /
SMILES | SW480 rerep | ELG1 DNA repair | VP16 counter | RORgamma inh | MCF10A rereplic
CCOCCCNC(=S)NCCNc1nc2c(C)cccc2cc1C#N | ? | ? | 3.2µM | 0.25µM | ?
O=C(COC(=O)c1c2c(nc3ccccc13)CCCC2)c1cccs1 | . | ? | . | . | .
CC(C)c1ccc(C2C3CSCC=C3C(C#N)=C(N)C2(C#N)C#N)cc1 (configuration not stated) | / | ? | . | ? | /
COc1ccc(N(CC(=O)Nc2ccccc2Cl)S(=O)(=O)c2ccc(C)cc2)cc1OC | 3.3µM | . | . | . | ?
CCCN1CCN(CCNC(=O)Nc2cc(C)ccc2C)CC1 | . | ? | . | . | .
COc1cccc(NC(=S)N/N=C2/CCCCc3ccccc32)c1 | . | ? | 5µM | 3.5µM | ?
CCN(CC)c1ccc(/C=N/NC(=O)c2ccoc2C)cc1 | . | ? | ? | 20µM | .
C/C(=N\NC(=O)c1ccc(Cl)cc1)c1ccc(N2CCOCC2)cc1 | . | . | . | . | .
CC(C)c1ccc(S(=O)(=O)/N=C2/C=CC(=O)c3ccccc32)cc1 | / | ? | 18µM | ? | /
Clc1ccc(Cn2c(-c3cccnc3Cl)nc3ccccc32)cc1 | . | . | . | . | .
CCN(CC(O)Cn1c2ccccc2c2ccccc21)S(=O)(=O)c1ccc(C)cc1 (configuration not stated) | ? | ? | . | . | ?
COc1ccc(OCC(=O)NC(=S)NNC(=O)COc2ccc(Br)cc2Cl)cc1 | . | . | .[10 µM] | 10µM | .
CC(C)(C)c1nc(N2CCN(C(=O)c3ccco3)CC2)c2nnn(Cc3ccccc3)c2n1 | ? | ? | . | ? | 8.2µM
O=C(O)c1cc(N/N=C/c2ccc(-c3ccccc3)cc2)ccc1Cl | ? | ? | . | . | 3.26µM
CCSc1ncccc1C(=O)N[C@@H](CCSC)C(=O)OC | . | . | . | . | .
O=C(Nc1cccc(Br)c1)c1ccc(CN2CCc3ccccc3C2)cc1 | 18µM | ? | . | ? | 26µM
COc1ccc(C(=O)N/C(=C/c2cccs2)c2nc3ccccc3[nH]2)cc1OC | . | ? | ? | . | .
Cc1ccc(C(=O)C(c2ccccc2)N2Cc3ccccc3C2=N)cc1 (configuration not stated) | ? | ? | 10µM | 3.98µM | 20.6µM
Cn1c(CCN2CCN(c3ccccn3)CC2)nc2cc(NC(=O)COc3ccc(Cl)cc3)ccc21 | 7.3µM | 9.2µM | . | . | .
COc1ccc(N2CCN(c3ncnc4scc(-c5ccc(C)cc5)c34)CC2)cc1 | ? | ? | . | . | 23µM
CCOC(=O)C1=C(C)NC(C)=C(C(=O)OCC)C1C(=O)OCC(=O)N1c2ccccc2CC1C (configuration not stated) | . | 23µM | . | . | .
CC1=NOC(=O)/C1=C\c1ccc(-c2ccc(Cl)c(C(=O)O)c2)o1 | . | . | . | . | .
O=C(Cn1sc2ccccc2c1=O)NC12CC3CC(CC(C3)C1)C2 | ? | ? | 0.501µM | 3.55µM | ?
COc1ccc(-c2cc(C(=O)N3CCCCCC3)c3ccccc3n2)cc1 | ? | . | / | / | .
CCc1nnc(NS(=O)(=O)c2ccc(N/C=C\C(=O)c3ccc4ccccc4c3)cc2)s1 | . | . | . | ? | 23µM
COc1ccccc1/C=C/C(=O)OCC(=O)Nc1ccc2c(c1)OCCO2 | . | . | / | / | .
O=C(OCCOCCOC(=O)Oc1ccccc1)Oc1ccccc1 | . | / | / | / | .
COc1cccc(-c2nnc(Nc3nc4c(F)cccc4s3)o2)c1 | . | ? | 3.5µM | ? | 16µM
Cc1ccccc1NC(=O)/C=C1\SC(=O)NC1=O | ? | . | . | ? | 23.1µM
